Data on eight compounds can be found in PubChem BioAssay (NCI).

Some test systems named below: HCT-15 colon; HT29 colon; SNB-75 CNS; SNB-19 CNS; U251 CNS; PC-3 prostate; SK-MEL-5 melanoma; UACC-62 melanoma; LOX IMVI melanoma; SK-MEL-28 melanoma; SK-MEL-2 melanoma; EKVX NSCLC; SN12C renal; UO-31 renal; TK-10 renal; ACHN renal; A498 renal; CCRF-CEM leukemia; MOLT-4 leukemia; SR leukemia.
Assay in all cases: NCI-60 one-dose screen, 48 h (100 = growth as untreated, 0 = no growth, -100 = all killed)
Holding throughout (conditions): 10 µM unless noted

The panel holds about 83,000 compounds, 20% with a hit somewhere; the sample as a whole holds those more often.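 Values shown are percent growth following 48 h exposure of cells in 96-well plates to a single concentration of compound; below 10 was considered active.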 A number with no mark means an inactive call. The source made the active and inactive calls.

`COc1ccc(C(=O)c2cc(OC)c(C)c(OC)c2)cc1OC(=O)CCl`: the growth with HCT-15 colon is 12.4%; with HT29 colon, 55.6%; in the test with SNB-75 CNS, 38.1%; with SNB-19 CNS, 28.4%; in the test on U251 CNS, 17.1%; with PC-3 prostate, 13.4%. Further, the growth was 9.8% (active) with SK-MEL-5 melanoma; 38% with UACC-62 melanoma; 21.8% in the test with LOX IMVI melanoma; 49.5% in the test on SK-MEL-28 melanoma; 35.4% in the test with SK-MEL-2 melanoma; 64.4% with EKVX NSCLC. Also, the growth is 41.5% with SN12C renal; 49.9% in the test with UO-31 renal; 66.5% with TK-10 renal; 41.5% in the test with ACHN renal; 78.5% in the test with A498 renal; 11.9% in the test with CCRF-CEM leukemia. In addition, the growth in the test with MOLT-4 leukemia is 13.6%; with SR leukemia it was 12.5%.
For the compound `CCC[S@](=O)c1ccc2nc(NC(=O)OC)[nH]c2c1`, the growth was 98.9% in the test with HCT-15 colon; 79.2% with HT29 colon; 86.2% in the test with SNB-75 CNS; 95.2% with SNB-19 CNS; 89.1% in the test with U251 CNS; 89.8% in the test with PC-3 prostate. In addition, the growth in the test with SK-MEL-5 melanoma is 98.7%; in the test on UACC-62 melanoma it was 89.8%; with LOX IMVI melanoma, 96.5%; in the test on SK-MEL-28 melanoma it was 107%; in the test on SK-MEL-2 melanoma, 99.2%; in the test with EKVX NSCLC, 95.3%. Also, the growth in the test with SN12C renal is 100%; in the test on UO-31 renal, 96.8%; in the test with TK-10 renal it was 91.7%; in the test on ACHN renal, 103%; in the test on A498 renal, 95.1%; in the test with CCRF-CEM leukemia, 96.2%. Also, the growth in the test on MOLT-4 leukemia is 79.6%; in the test on SR leukemia, 75.3%.
Regarding `O=C1CS/C(=N/c2nnc(-c3ccc(O)cc3)s2)N1`, the growth with HCT-15 colon is 101%; in the test on HT29 colon, 103%; in the test with SNB-75 CNS, 111%; in the test on SNB-19 CNS, 108%; with U251 CNS it was 101%; in the test with PC-3 prostate, 99.5%. The growth in the test on SK-MEL-5 melanoma was 102%; with UACC-62 melanoma it was 108%; in the test on LOX IMVI melanoma, 92.2%; with SK-MEL-28 melanoma, 110%; with SK-MEL-2 melanoma, 108%; with EKVX NSCLC, 92.7%. Further, the growth in the test with SN12C renal is 101%; in the test on UO-31 renal, 93.5%; in the test with TK-10 renal, 115%; with ACHN renal, 103%; in the test with A498 renal it was 108%; in the test with CCRF-CEM leukemia it was 97%. The growth was 80.5% in the test with MOLT-4 leukemia and 93.1% in the test with SR leukemia.
As for `COC(=O)CCc1n(Cc2ccc3ccccc3c2)c2ccccc2[n+]1Cc1ccc2ccccc2c1`, the growth with HCT-15 colon is 79.1%; in the test with HT29 colon it was -25.5% (active); with SNB-75 CNS it was -8.15% (active); with SNB-19 CNS, 16%; in the test on U251 CNS, 8.5% (active); with PC-3 prostate, 6.6% (active). Also, the growth with SK-MEL-5 melanoma is -92.9% (active); with UACC-62 melanoma, -54% (active); in the test with LOX IMVI melanoma, -59.3% (active); in the test with SK-MEL-28 melanoma it was 4.8% (active); in the test on SK-MEL-2 melanoma, -56.2% (active); in the test with EKVX NSCLC it was 42.1%. In addition, the growth is 7.8% (active) in the test on SN12C renal; 78.9% with UO-31 renal; -5.81% (active) in the test with TK-10 renal; 86.8% with ACHN renal; 8.46% (active) in the test with A498 renal; 9.86% (active) in the test with CCRF-CEM leukemia. Also, the results for the growth in the test on MOLT-4 leukemia and in the test with SR leukemia were 3.6% (active) and -47.7% (active), respectively.
For `O=C1NC(SCc2ccc(F)cc2)=N/C1=C/c1cccc(OCc2ccc(Cl)cc2)c1`, the growth in the test with HCT-15 colon is 72.1%; with HT29 colon it was 68.1%; with SNB-75 CNS it was 50.7%; in the test with SNB-19 CNS, 33.4%; in the test on U251 CNS, -41.2% (active); in the test with PC-3 prostate it was 77.5%. The growth in the test with SK-MEL-5 melanoma was 83%; with UACC-62 melanoma it was 72%; in the test on LOX IMVI melanoma, 24.7%; in the test with SK-MEL-28 melanoma, 91.2%; in the test on SK-MEL-2 melanoma, 99.4%; in the test with EKVX NSCLC it was 66.3%. The growth is 22.1% with SN12C renal; -38.2% (active) in the test on UO-31 renal; -5.9% (active) with TK-10 renal; -53.7% (active) in the test on ACHN renal; -5.28% (active) in the test on A498 renal; 54.8% with CCRF-CEM leukemia. Further, the growth is 51.2% with MOLT-4 leukemia and 20.6% with SR leukemia.
As to `N#Cc1c(-c2ccc(F)cc2)c(C#N)c2c(C#N)c(N)nn2c1N`, the growth was 106% in the test with HCT-15 colon; 98.7% in the test on HT29 colon; 87.8% in the test on SNB-75 CNS; 108% with SNB-19 CNS; 94.7% in the test on U251 CNS; 77.4% with PC-3 prostate. The growth was 96.8% in the test with SK-MEL-5 melanoma; 105% in the test with UACC-62 melanoma; 89.9% with LOX IMVI melanoma; 111% with SK-MEL-28 melanoma; 102% with SK-MEL-2 melanoma; 96.8% with EKVX NSCLC. The growth in the test on SN12C renal is 104%; in the test on UO-31 renal, 75.4%; in the test on TK-10 renal it was 86.4%; in the test on ACHN renal, 95.7%; with A498 renal it was 93.7%; in the test with CCRF-CEM leukemia, 104%. Moreover, the growth is 85.9% in the test on MOLT-4 leukemia and 93.7% with SR leukemia.
As for `CCCCn1c(=O)c(/C=C/C(=O)/C=C/c2ccc(O)c(OC)c2)cc2ccc(Cl)cc21`, the growth in the test with HCT-15 colon was 9.41% (active); in the test on HT29 colon it was -41.7% (active); in the test on SNB-75 CNS, 54.8%; in the test on SNB-19 CNS, 38.3%; in the test with U251 CNS, 3.33% (active); in the test with PC-3 prostate, 27.2%. The growth was 3.38% (active) with SK-MEL-5 melanoma; 2.4% (active) in the test with UACC-62 melanoma; -51.3% (active) in the test on LOX IMVI melanoma; 38.8% in the test on SK-MEL-28 melanoma; 42.1% in the test on SK-MEL-2 melanoma; 40.1% in the test on EKVX NSCLC. For the same compound, the growth is 12.3% in the test with SN12C renal; 6.03% (active) with UO-31 renal; 54.2% with TK-10 renal; 19.9% in the test with ACHN renal; 77.6% in the test with A498 renal; 2.91% (active) in the test with CCRF-CEM leukemia. Moreover, the figures for the growth in the test with MOLT-4 leukemia and in the test with SR leukemia were 8.28% (active) and 3.78% (active), respectively.
As to `Cc1nccc2c3ccc(OCc4cn(-c5ccccc5)nn4)cc3n(CCCc3ccccc3)c12`, the growth in the test with HCT-15 colon was 56.9%; with HT29 colon, 38.5%; in the test on SNB-75 CNS it was 73.8%; with SNB-19 CNS it was 79.3%; in the test on U251 CNS it was 76.8%; in the test on PC-3 prostate it was 65.1%. For the same compound, the growth with SK-MEL-5 melanoma was 80.4%; in the test on UACC-62 melanoma, 83.3%; in the test on LOX IMVI melanoma, 81.3%; in the test on SK-MEL-28 melanoma, 99%; in the test with SK-MEL-2 melanoma, 91.7%; in the test with EKVX NSCLC, 69.9%. Besides, the growth with SN12C renal was 75.6%; in the test with UO-31 renal it was 54.6%; with TK-10 renal, 71.6%; in the test on ACHN renal, 72%; with A498 renal, 53.8%; with CCRF-CEM leukemia it was 77.4%. For the same compound, the values for the growth in the test on MOLT-4 leukemia and in the test on SR leukemia were 35.3% and 33.5%, respectively.
